Reference: PubChem BioAssay (NCI)
Where “and” joins values, the source holds several entries; their conditions need not be identical. Identical values can stand only once. This is part of a sample that, as a whole, favours compounds with a hit. Of some 79,000 tested, about 15% had one in any assay. Calls of active or inactive are those of the source. No stated cut-off is given here; in the data, active means growth inhibition above about 70%; inactive means the rest.

Assays:
[1] = NCI Yeast Anticancer Drug Screen. Data for the rad50 strain (AID 155);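 further: 0% = growth of vehicle-only cultures of the same strain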; details: S. cerevisiae rad50 strain growth inhibition; at 50.0 µM; hits give high values
Summary of the method: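 Compounds were tested on a yeast strain with an engineered DNA damage repair alteration; the reported value is growth inhibition normalised to vehicle treatment.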

[2] = NCI Yeast Anticancer Drug Screen. Data for the mec2-1 strain (AID 157); details: S. cerevisiae mec2-1 strain, at 50.0 µM, hits give high values
Summary of the method: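 Strain: mec2-1 (DNA repair/cell cycle alteration). Compound exposure, then growth measured; inhibition expressed relative to vehicle.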

[3] = NCI Yeast Anticancer Drug Screen. Data for the sgs1 mgt1 strain (AID 161);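 further: 0% = growth of cultures given vehicle only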; details: S. cerevisiae sgs1 mgt1 strain, at 50.0 µM, hits give high values
Summary of the method: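 Test agents were incubated with a DNA-repair-mutant yeast strain. Growth was then read and compared against vehicle-treated controls.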

[4] = NCI Yeast Anticancer Drug Screen. Data for the cln2 rad14 strain (AID 165);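 further: 0% = growth equal to vehicle treated cultures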; details: S. cerevisiae cln2 rad14 strain, at 50.0 µM, hits give high values
Summary of the method: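 Compounds are applied to the cln2 rad14 yeast strain, and growth is then compared with that of vehicle-treated cultures to give inhibition.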

[5] = NCI Yeast Anticancer Drug Screen. Data for the bub3 strain (AID 167); details: S. cerevisiae bub3 mutant strain, at 50.0 µM, hits give high values
Summary of the method: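 Growth of a checkpoint-deficient yeast mutant is measured after compound exposure. Values represent inhibition relative to vehicle.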

[6] = NCI Yeast Anticancer Drug Screen. Data for the mlh1 rad18 strain (AID 175); details: S. cerevisiae mlh1 rad18 strain growth inhibition; at 50.0 µM; hits give high values
Summary of the method: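 Read-out is yeast growth inhibition, calculated against vehicle-only controls. The compound was applied to a strain engineered with DNA damage repair alterations.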

Measured: growth inhibition

CC(C)(C)c1ccc(C(C)(C)OO)cc1
inactive: [1] 31.6% | [2] -0.7% | [3] 18.3% | [4] 12.3% | [5] 10.2% | [6] 6.2%

O=c1oc2cc(O)ccc2c(O)c1C(c1cccnc1)c1c(O)c2ccc(O)cc2oc1=O
inactive: [1] 0.75% | [2] 1.25% | [3] 11.7% | [4] -0.05% | [5] -0.5% | [6] -80.5%

CC(=O)C1C=NCCN=CC(C(C)=O)C(C)=NCCCN=C1C.[Ni] (stereo not given)
inactive: [1] 10.7% | [2] 4.3% | [3] 14.4% | [4] -2.2% | [5] 8.7% | [6] 18.5%

CCc1cccc(C(C)C)c1NC(=O)C(=O)C1C(=O)NC(=O)NC1=O
inactive: [1] -40.1% | [2] -12.2% | [3] -9.45% | [4] 18.1% | [5] -10.6% | [6] -31.4%

O=[N+]([O-])c1ccc(OCc2ccc(Cl)c(S(=O)(=O)F)c2)c(Cl)c1
inactive: [1] -18.1% | [2] -8.3% | [3] 29.8% | [4] -24.4% | [5] 20.7% | [6] 24.1%

CC(C)CCC1(CC[N+](C)(C)C)C(=O)NC(=O)NC1=O
inactive: [1] 5.95% | [2] -9.85% | [3] 6.15% | [4] -29.2% | [5] 10.7% | [6] -7.05%

Cc1cc(O)ccc1[N+](=O)[O-]
inactive: [1] 1.15% | [2] -1.2% | [3] 11.8% | [4] 9.6% | [5] 2.9% | [6] 2.95%

CCCN1CCC2(CC1)COCc1ccccc12
inactive: [1] 30.8% | [2] 26.9% | [3] 28.4% | [4] 12.6% | [5] 15.1% | [6] 34.8%

CC1N=NNN1C (stereo not given)
inactive: [1] -1.8% | [2] -9.7% | [3] -2.3% | [4] -5.9% | [5] 8.75% | [6] -8.65%

CCc1ccc(OP(=O)(Oc2cc(C)cc(C)c2)Oc2cc(C)cc(C)c2)cc1
inactive: [1] -27.9% | [2] -12.9% | [3] -16.1% | [4] 3.45% | [5] 1.55% | [6] -15.9%

CN(C)CCO
inactive: [1] -21.4% | [2] 11.5% | [3] 4.55% | [4] -1.65% | [5] 23.4% | [6] 35.4%

S=C=NCc1ccccc1
inactive: [1] -1.55% | [2] 2.65% | [3] 20.4% | [4] -12.9% | [5] 0.85% | [6] 1.9%

C1CC2CCC(N3CCCC3)C(C1)C21OCCO1 (stereo not given)
inactive: [1] 11.3% | [2] 9.75% | [3] 5.05% | [4] -3.2% | [5] 6.45% | [6] -8.9%

O=C(CCN1CC2CCC(CC2)C1)c1cccs1
inactive: [1] -15.8% | [2] -21.9% | [3] -16.4% | [4] -13.9% | [5] -45.8% | [6] -28.8%

O=C(COc1ccc(Cl)c(Cl)c1)Nc1ccc[n+](Cc2ccc(S(=O)(=O)F)cc2Cl)c1
inactive: [1] 52.5% | [2] 27.9% | [3] 17.6% | [4] 58.2% | [5] 4% | [6] 8.5%

[Cl][Pd]([Cl])([Cl])[Cl].[NH-]CC[NH-].[NH-]CC[NH-].[Pd+2]
inactive: [1] 28.7% | [2] 16.9% | [3] 32% | [4] -3.5% | [5] 26.4% | [6] 54.7%

O.O=[Se](=O)(O)O.[NH-]C1CCCCC1[NH-].[Pt+2] (stereo not given)
inactive: [1] -16.1% | [2] -16.9% | [3] -16.1% | [4] -21.5% | [5] -36.1% | [6] -55.5%

O=C([O-])c1ccccc1Nc1ccccn1.O=C([O-])c1ccccc1Nc1ccccn1.[Ni+2]
inactive: [1] -15% | [2] -12.4% | [3] -15.6% | [4] 8.15% | [5] -16.8% | [6] -9.85%

O=C1SCCC1NP(=O)(Oc1ccccc1)Oc1ccccc1 (stereo not given)
inactive: [1] 5.35% | [2] 23.1% | [3] -1.35% | [4] -10.9% | [5] 9.25% | [6] 21.9%

CCCC(=O)O.[Ni]
inactive: [1] 8.1% | [2] -4.05% | [3] -6% | [4] -39.9% | [5] -20.2% | [6] -2.7%

CC(C)N1COC2Cc3ccccc3CC21 (stereo not given)
inactive: [1] -7.15% | [2] 1.65% | [3] -29% | [4] 10.1% | [5] -20.2% | [6] -16.9%

CC[CH2][Sn]([CH2]CC)[CH2]CC.CC[CH2][Sn]([CH2]CC)[CH2]CC
active: [1] 99.2% | [2] 99.5% | [3] 99.5% | [4] 99.5% | [5] 98.6% | [6] 99.4%

CN(C)C(=O)Oc1c(Cl)cc(S(=O)(=O)F)cc1Cl
inactive: [1] 26.4% | [2] 0.8% | [3] 12.7% | [4] 12.8% | [5] 2.65% | [6] 12.4%

C[CH2][Sn]1([CH2]C)[O]OC(c2ccccc2)[O]1 (stereo not given)
inactive: [1] 6.25% | [2] 2.75% | [3] 18.7% | [4] -3.65% | [5] 14.1% | [6] 20.3%

O=[N+]([O-])O.[Tl]
inactive: [1] -5.5% | [2] -23.2% | [3] -16.8% | [4] 6.8% | [5] -19.4% | [6] -18.4%

Cc1cc(C)n(-c2nc3ccccc3c(=O)n2-c2ccccc2)n1
inactive: [1] -2.9% | [2] -2.75% | [3] -14.5% | [4] 0.4% | [5] -7.75% | [6] -16.9%

CC(C)(O)C1=CC23CC(C)(C(=O)O)C4CCCCC4(C)C2CC1OO3 (stereo not given)
inactive: [1] 21.4% | [2] -7.3% | [3] 32% | [4] 11.4% | [5] -10.3% | [6] 25.4%

C1CCN2CC3CCCN4CCCC(C2C1)C34 (stereo not given)
inactive: [1] 5.5% and 7.1% | [2] -21.9% and -1.05% | [3] 7.3% and -16.1% | [4] -0.35% and -0.5% | [5] -11.9% and -6.6% | [6] -96.5% and -85.2%

C/C=C/COC(=O)CO[N+](=O)[O-]
inactive: [1] 2% | [2] -4.25% | [3] -5.3% | [4] -12.8% | [5] -0.5% | [6] -0.15%

O=C1C=CC(=O)c2c(O)cccc21
inactive: [1] 27.4% | [2] 13.2% | [3] 38% | [4] 15.4% | [5] 41.3% | [6] 29.2%

COC(=O)Nc1nc2ccccc2[nH]1
inactive: [1] -18.6% | [2] -4.4% | [3] -13% | [4] 4.2% | [5] 2.45% | [6] 7.15%

N.N.N.N.N.O=C([O-])CCl.[Co+3].[O-][Cl+3]([O-])([O-])[O-]
inactive: [1] -21.4% | [2] -7.45% | [3] -33.5% | [4] -0.1% | [5] -16.6% | [6] -31.4%

O=C([O-])CC(=O)[O-].O=C([O-])CC(=O)[O-].[K+].[Pd+2]
inactive: [1] 14.2% | [2] 19.1% | [3] 28.2% | [4] 26.6% | [5] 11.5% | [6] 16.2%

ClCCOCOCCCl
inactive: [1] -0.5% | [2] -7.1% | [3] -20.1% | [4] -38% | [5] -6.15% | [6] -7.25%

Cc1c2n(c3ccccc13)CC1CON(C)C21 (stereo not given)
inactive: [1] -14.4% | [2] -11.5% | [3] -8.95% | [4] -1.3% | [5] -31.4% | [6] -19.9%

Cc1cc(NC2=NCCO2)c2c(c1C)CCCC2
inactive: [1] -10.1% | [2] -23.1% | [3] -6.9% | [4] 22.3% | [5] -7.85% | [6] -5.35%

COc1cc(CC(N)Cc2c[nH]c3ccccc23)cc(OC)c1OC (stereo not given)
inactive: [1] -5.2% | [2] -5.8% | [3] -4.85% | [4] 24.6% | [5] -25.3% | [6] -3.35%

O=C(O)C(CSC(c1ccccc1)(c1ccccc1)c1ccccc1)N=Cc1cccs1 (stereo not given)
inactive: [1] -8% | [2] -1.65% | [3] -1.95% | [4] -33.9% | [5] 43.3% | [6] -18.2%

CC(N)C(=O)O (stereo not given)
inactive: [1] 17.9% and -7.45% | [2] -43.1% and -5.4% | [3] 8.7% and -25.4% | [4] 5.8% and 12.2% | [5] 7.65% and -26.8% | [6] 8.2% and -9.2%

O=S(=O)(O)O.[Co+2].[NH-]CC[NH-].[NH-]CC[NH-].[NH-]CC[NH-]
inactive: [1] 11.1% | [2] 21.9% | [3] 9.75% | [4] 17.8% | [5] 3.2% | [6] 1%
